Molecular target: T1, Aspartate--tRNA(Asp/Asn) ligase (Mycobacterium tuberculosis (strain ATCC 25618 / H37Rv)) (UniProt P9WFW3); further: in the data most compounds retested in dose-response had high values
T1 sequence (whole entry): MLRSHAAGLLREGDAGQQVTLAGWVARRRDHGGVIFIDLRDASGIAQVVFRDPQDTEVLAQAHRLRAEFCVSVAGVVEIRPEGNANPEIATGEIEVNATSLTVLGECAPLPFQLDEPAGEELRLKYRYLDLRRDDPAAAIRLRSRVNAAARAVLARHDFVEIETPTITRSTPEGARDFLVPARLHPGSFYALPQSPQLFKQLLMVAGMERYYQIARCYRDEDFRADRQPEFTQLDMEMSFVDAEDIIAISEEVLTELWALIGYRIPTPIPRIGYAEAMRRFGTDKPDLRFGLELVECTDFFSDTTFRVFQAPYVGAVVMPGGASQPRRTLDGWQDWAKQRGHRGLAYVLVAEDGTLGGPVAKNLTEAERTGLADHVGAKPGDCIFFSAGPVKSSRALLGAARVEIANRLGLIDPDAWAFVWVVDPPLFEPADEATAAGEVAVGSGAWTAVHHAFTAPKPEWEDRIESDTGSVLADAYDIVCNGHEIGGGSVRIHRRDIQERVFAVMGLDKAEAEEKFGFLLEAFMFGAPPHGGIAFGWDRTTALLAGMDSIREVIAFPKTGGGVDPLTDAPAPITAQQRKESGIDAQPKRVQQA
Test: Assay for Asp RNA synthetase-1 from Mycobacterium tuberculosis
Format: functional
Parameters: scale not given: direction of the effect not stated beside the values
Details: 30 µM

Compound | Percent Effect [%]
Fc1ccc(CN2CCCN(Cc3cscn3)CC2)cc1 | 1.87
NC(=O)CSCCC(=O)N1CCCC1c1ccsc1 (stereo not drawn) | -7.94
CC(=O)N1CCC(CN2CCN(Cc3nccn3C)C(C)C2)CC1 (stereo not drawn) | 7.78
CCC(CC)c1cc(CNC(=O)N2CCCC(N(C)C)C2)on1 (stereo not drawn) | -1.74
CCc1cnc(CN(C)C2CCN(CCS(C)(=O)=O)C2)o1 (stereo not drawn) | 0.585
CCOc1ncccc1NC(=O)NC1CCN(S(C)(=O)=O)CC1 | 5.32
CC(=O)N1CCCC(c2ccc(Nc3nc(C)cc(C)n3)cn2)C1 (stereo not drawn) | -1.31
CN(C)S(=O)(=O)N1CCC(Oc2cnccn2)CC1 | -9.05
Cc1ccc(N2CCCC(NCc3cscn3)C2)nn1 (stereo not drawn) | 10.3
CCn1cc(NC(=O)NCC(O)c2ccccc2)cn1 (stereo not drawn) | -0.4
CCn1cc(CN(C)S(=O)(=O)c2ccc(NC(C)=O)cc2)cn1 | 2.64
CN(C)C(=O)N1CCN(Cc2nnc(C(C)(C)C)o2)CC1 | -2.73
CC(NC(=O)N(C)Cc1ccsc1)c1ccc2c(c1)OCO2 (stereo not drawn) | 1.79
Cc1cccn2cc(CC(=O)N3CCCC(n4cncn4)C3)nc12 (stereo not drawn) | 1.06
Cc1ccc(CNC(=O)NCc2csc(C)n2)cn1 | -3.34
Cc1cccnc1NCCNC(=O)[C@H]1CNC[C@@H](C(=O)N2CCCC2)C1 | -0.342
CN(C)c1ncccc1CNC(=O)N1CCCC1c1ccsc1 (stereo not drawn) | 2.25
CN(Cc1cn2c(n1)CN(C(=O)CC1CC1)CC2)Cc1ccco1 | -0.868
N#Cc1ncn(CC(=O)Nc2cc(Cl)ccc2F)n1 | 9.55
COc1ncccc1NC(=O)c1cccc(C)n1 | 1.43

Compound | Percent Effect [%]
Cc1nc(CN2CCn3cc(CNC(=O)C4CCC4)nc3C2)cs1 | 11
CC(C)c1cc(NC(=O)CN2CCC(N3CCNC3=O)CC2)on1 | 0.0463
O=C(NCC1CC1)[C@H]1C[C@@H]2CN(S(=O)(=O)Cc3ccccc3)C[C@H]1O2 | 4.1
NC(=O)c1ccc(CN2CCCC(O)C2)cc1 (stereo not drawn) | -3.73
COCCN1CCN(CCCS(C)(=O)=O)CC1C (stereo not drawn) | -5.8
CN1CCN(Cc2ccccc2CNC(=O)c2ccc(Br)cc2F)CC1 | 2.64
CNC(=O)C(NC(=O)c1nccn2ccnc12)c1ccc(F)c(F)c1 (stereo not drawn) | 0.0141
O=C1CCCN1CC1CN(C(=O)CC2CCCC2)Cc2nccn2C1 (stereo not drawn) | 4.01
c1cnnc(NCC2CN(Cc3cccc4c3OCCO4)CCO2)c1 (stereo not drawn) | -1.18
COCC(=O)N(C)Cc1cccc(Cl)c1 | -0.779
COc1cc(CNCCc2cnn(C)c2)cc2c1OCCO2 | -1.03
COc1ccc(OCC(=O)NC(C)c2ccc(F)cc2)c(C(=O)O)c1 (stereo not drawn) | 0.691
O=C(NCCc1nnc2n1CCC2)NC1(c2cccc(F)c2)CC1 | 3.98
Cc1cccc(NC(=O)N2CCCn3cnc(CN4CCCC4)c3C2)c1 | -3.25
CC(C)CN1CCC(NC(=O)c2ccc(F)cc2I)CC1 | -2.95
Cc1cnn(C2CN(CC(=O)NCCc3ccccc3)C2)c1 | -1.74
CC(C)NC(=O)COc1nc(C(C)(C)C)no1 | 0.301
CCCc1cc(NC2CCc3ncnn3C2)n2ncnc2n1 (stereo not drawn) | -2.01
c1cc(CNCc2ccnc(N3CCOCC3)c2)c2c(c1)OCCO2 | 1.9

Molecular target: Shiga toxin 2 (Escherichia coli O157:H7) (UniProt P09385+P09386)
Test: E. coli 0.157:H7 Shiga Toxin SOP - stx2 screening assay
Format: functional
Parameters: scale not given: direction of the effect not stated beside the values
Details: 30 µM

Compound | Percent Effect [%]
Fc1ccc(CN2CCCN(Cc3cscn3)CC2)cc1 | 2.42
NC(=O)CSCCC(=O)N1CCCC1c1ccsc1 (stereo not drawn) | 6.46
CC(=O)N1CCC(CN2CCN(Cc3nccn3C)C(C)C2)CC1 (stereo not drawn) | 18.6
CCC(CC)c1cc(CNC(=O)N2CCCC(N(C)C)C2)on1 (stereo not drawn) | 9.62
CCc1cnc(CN(C)C2CCN(CCS(C)(=O)=O)C2)o1 (stereo not drawn) | -7.2
CCOc1ncccc1NC(=O)NC1CCN(S(C)(=O)=O)CC1 | -16.8
CC(=O)N1CCCC(c2ccc(Nc3nc(C)cc(C)n3)cn2)C1 (stereo not drawn) | 3.11
CN(C)S(=O)(=O)N1CCC(Oc2cnccn2)CC1 | -9.23
Cc1ccc(N2CCCC(NCc3cscn3)C2)nn1 (stereo not drawn) | 15.1
CCn1cc(NC(=O)NCC(O)c2ccccc2)cn1 (stereo not drawn) | -5.7
CCn1cc(CN(C)S(=O)(=O)c2ccc(NC(C)=O)cc2)cn1 | -65.2
CN(C)C(=O)N1CCN(Cc2nnc(C(C)(C)C)o2)CC1 | 3.28
CC(NC(=O)N(C)Cc1ccsc1)c1ccc2c(c1)OCO2 (stereo not drawn) | 28.8
Cc1cccn2cc(CC(=O)N3CCCC(n4cncn4)C3)nc12 (stereo not drawn) | -13.1
Cc1ccc(CNC(=O)NCc2csc(C)n2)cn1 | -8.48
Cc1cccnc1NCCNC(=O)[C@H]1CNC[C@@H](C(=O)N2CCCC2)C1 | -7.88
CN(C)c1ncccc1CNC(=O)N1CCCC1c1ccsc1 (stereo not drawn) | 5.76
CN(Cc1cn2c(n1)CN(C(=O)CC1CC1)CC2)Cc1ccco1 | -5.93
N#Cc1ncn(CC(=O)Nc2cc(Cl)ccc2F)n1 | -46.7
COc1ncccc1NC(=O)c1cccc(C)n1 | -22.7

Compound | Percent Effect [%]
Cc1nc(CN2CCn3cc(CNC(=O)C4CCC4)nc3C2)cs1 | -50.1
CC(C)c1cc(NC(=O)CN2CCC(N3CCNC3=O)CC2)on1 | -28.7
O=C(NCC1CC1)[C@H]1C[C@@H]2CN(S(=O)(=O)Cc3ccccc3)C[C@H]1O2 | -14.6
NC(=O)c1ccc(CN2CCCC(O)C2)cc1 (stereo not drawn) | -9.74
COCCN1CCN(CCCS(C)(=O)=O)CC1C (stereo not drawn) | -23.7
CN1CCN(Cc2ccccc2CNC(=O)c2ccc(Br)cc2F)CC1 | -9.7
CNC(=O)C(NC(=O)c1nccn2ccnc12)c1ccc(F)c(F)c1 (stereo not drawn) | 14.2
O=C1CCCN1CC1CN(C(=O)CC2CCCC2)Cc2nccn2C1 (stereo not drawn) | -4.12
c1cnnc(NCC2CN(Cc3cccc4c3OCCO4)CCO2)c1 (stereo not drawn) | -1.74
COCC(=O)N(C)Cc1cccc(Cl)c1 | -8.03
COc1cc(CNCCc2cnn(C)c2)cc2c1OCCO2 | 10.4
COc1ccc(OCC(=O)NC(C)c2ccc(F)cc2)c(C(=O)O)c1 (stereo not drawn) | 12
O=C(NCCc1nnc2n1CCC2)NC1(c2cccc(F)c2)CC1 | -25
Cc1cccc(NC(=O)N2CCCn3cnc(CN4CCCC4)c3C2)c1 | -16.8
CC(C)CN1CCC(NC(=O)c2ccc(F)cc2I)CC1 | -20.7
Cc1cnn(C2CN(CC(=O)NCCc3ccccc3)C2)c1 | 32.1
CC(C)NC(=O)COc1nc(C(C)(C)C)no1 | 2.21
CCCc1cc(NC2CCc3ncnn3C2)n2ncnc2n1 (stereo not drawn) | 1.41
c1cc(CNCc2ccnc(N3CCOCC3)c2)c2c(c1)OCCO2 | -11.8

Reference: ChEMBL document CHEMBL3988442, “University of Dundee, Small-Polar-MMV Screening Library” (2021)
